# HEK293 tox – HEK 293 cell cytotoxicity. HEK 293 viability, ATP luminescence (CellTiter-Glo), 48-72 h. Potency, µM (series often up to 115 µM), for the others: top-dose activity change, negative = cytotoxicity, actives largely listed as inhibitors. 6.6% of 94,000 active; also: potency is read from the fitted curve at half-maximal effect; nearly all actives have a fitted effect of over 60% in size
#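 Cells seeded first (HEK 293, 250 cells/well), then compound added by pintool. Incubation ran 48 or 72 hr at 37 degree Celsius. CellTiter-Glo was added and luminescence imaged after 10 min at room temperature.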
# 3T3 cytotox – kills NIH 3T3 cells; 4.3% of 94,000 active; AID 1345082; Potency, µM (highest dose often 96.7 µM), without a hit: at the highest dose activity change, negative = cytotoxicity, most hits filed as inhibitors; NIH 3T3 viability, CellTiter-Glo ATP luminescence, 48-72 h; also: potency is read from the fitted curve at half-maximal effect; nearly all actives have a fitted effect of over 55% in size
#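 Viability of NIH 3T3 cells after 48 or 72 hr compound treatment at 37 °C was assessed by CellTiter-Glo, with luminescence imaged following a 10 min room-temperature step.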
# IP6K1 inhibitor – inhibitors of human IP6K1; Q92551; IP6K1 kinase, ADP-Glo luminescence, 2 h; active compounds read low; activity change, % (series mostly up to about 58 µM); 0.81% of 140,000 active; AID 1645851; in the data active = activity change below about -25%
#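 ADP-Glo luminescence measures ADP made by human IP6K1 during a 2 h RT reaction with ATP/IP6 (mix at 1.3 mM/130 uM); top library doses 57.5 and 19.1 uM final.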
# SNCA expr inh – SNCA gene expression inhibition. HEK-293 SNCA-luciferase knock-in, luminescence, 24 h. Potency, µM (series often up to 57.2 µM), without a hit: at the highest dose activity change, negative = inhibition, most hits filed as inhibitors. 0.17% of 140,000 active. AID 1671194;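 also: potency is read from the fitted curve at half-maximal effect; plate controls were DMSO cells for no effect and cell-free wells for full effect; nearly all actives have a fitted effect of over 45% in size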
# Luciferase inh – Photinus pyralis luciferase inhibition. P08659. purified P. pyralis luciferase, luminescence, biochemical. Potency, µM (titrated, usually from 115 µM), hits mostly inhibitors. 2.5% of 76,000 active. AID 1347043; also: potency is read from the fitted curve at half-maximal effect; nearly all actives have a fitted effect of over 65% in size
# Target sequence (P08659 whole entry, looked up): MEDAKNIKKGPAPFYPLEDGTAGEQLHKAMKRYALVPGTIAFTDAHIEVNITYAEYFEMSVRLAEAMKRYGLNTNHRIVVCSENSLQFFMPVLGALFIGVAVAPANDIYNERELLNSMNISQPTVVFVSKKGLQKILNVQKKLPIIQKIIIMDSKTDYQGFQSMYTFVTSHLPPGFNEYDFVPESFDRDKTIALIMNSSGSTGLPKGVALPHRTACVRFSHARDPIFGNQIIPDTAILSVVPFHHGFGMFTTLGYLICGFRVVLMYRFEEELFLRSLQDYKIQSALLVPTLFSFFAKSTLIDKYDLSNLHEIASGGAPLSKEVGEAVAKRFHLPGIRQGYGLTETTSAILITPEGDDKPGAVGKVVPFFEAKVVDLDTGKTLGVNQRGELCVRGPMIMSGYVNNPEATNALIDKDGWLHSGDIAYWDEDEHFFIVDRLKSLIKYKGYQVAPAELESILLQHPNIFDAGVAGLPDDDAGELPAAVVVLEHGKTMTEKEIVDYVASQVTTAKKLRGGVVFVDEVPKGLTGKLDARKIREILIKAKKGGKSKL
#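 Cell-free enzyme assay, 10nM P. pyralis luciferase, luciferin and ATP each at 10uM. Inhibition profiled over a 6-point titration, read as luminescence.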
# HEK293 viab – reduces viability of HEK-293 SNCA reporter cells. HEK-293-SNCA-luc viability, GF-AFC fluorescence, 24 h. Potency, µM (top dose mostly 57.1 µM), inactives show top-dose activity change, negative = cytotoxicity, hits mostly cytotoxic. 0.12% of 150,000 active;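 also: potency is read from the fitted curve at half-maximal effect; 0% = DMSO-treated cells and -100% = medium-only wells without cells; nearly all actives have a fitted effect of over 30% in size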
#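 Cytotoxicity counterscreen: after 24 h compound treatment of genome-edited SNCA-luciferase HEK-293 cells, live-cell protease substrate GF-AFC read by fluorescence after 30 min; activity scaled between DMSO (0%) and medium-only (-100%), curves Hill-fitted.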
# The depositor's hits bear a star; i = inactive; ? = inconclusive; . = no result shown; [ ] = another dose, or the depositor's remark. A selection: hits, their analogues and other compounds. The true share with any hit is near 7.3%. Unless noted, calls follow the shape of the dose curve; as a rule, active = well fitted curve in the direction sought with a large enough effect; inconclusive = small, poorly fitted or top-dose-only effect, or another doubt; inactive = no such curve, though single readings can be large; an effect the other way counts as inactive or inconclusive. Unless noted, % is scaled to controls: 0 for no effect and ±100 for the full control effect.
SMILES,HEK293 tox,3T3 cytotox,IP6K1 inhibitor,SNCA expr inh,Luciferase inh,HEK293 viab
COc1ccc(C(=O)N2C[C@@H](F)[C@@H](OCc3nc4ccccc4o3)C2)cc1,100µM*,-30%[174 µM],1,-12%[87.6 µM],i,-12%[87.6 µM]
CC(C)CNC(=O)Nc1cccc(-c2ccc(N3CCC(C)CC3)nn2)c1,-8%,-20%,-10,?,0.32µM*,-8%
Cc1cnc(C2CCOCC2)n1C1CCN(C(=O)Nc2ccc3c(c2)OCCO3)CC1,-17%,-10%,25,131%,35µM*,-23%
COc1ccc2nc([C@H]3CCN(C4CCN(C(C)=O)CC4)C3)[nH]c2c1,-16%[172 µM],-3%[174 µM],-3,21%[87.6 µM],?,-8%[87.6 µM]
CSc1cccc(NC(=O)N2CCC(c3cc(-c4cccc(C)c4)n[nH]3)CC2)c1,45µM*,18µM*,5,?,i,?
O=C(CNC(=O)c1cccc(-c2ccc(C(F)(F)F)cc2)c1)NCCC1CCCCC1,22µM*,22µM*,9,-15%,.,-29%
COc1cccc(CC(=O)N2CCCC3(C2)NC(=O)N(Cc2ccc(C)cc2)C3=O)c1 (configuration not stated),-7%,-23%,-15,37%,i,-2%
FC(F)(F)c1cccc(-c2noc(-c3ccc(NCCN4CCOCC4)nc3)n2)c1,11µM*,?,14,?,?,-25%
O=C(CCCc1nc(-c2ccncc2)no1)N1CCCC2(CCNCC2)CC1,-4%,-13%,6,?,i,-7%
COc1ccc(-c2ccc3ncc(Nc4ccnc(N5CCOCC5)c4)n3n2)cn1,28µM*,22µM*,-15,7%[87.6 µM],i,?
COc1ccc2[nH]cc(CCNC(=O)CCC3CCN(C(=O)c4ccc(C)cc4)CC3)c2c1,?,?,25,-9%,i,2%
COc1ccc(N2CC(c3noc(-c4ccc(C(C)(C)C)cc4)n3)CC2=O)cc1OC (configuration not stated),40µM*,?,-8,?,?,-18%
COc1cccc(N2C(=O)NC(=NC3CCCC3)C23CCN(CCC(C)C)C3)c1 (configuration not stated),?,?,4,-7%,.,-8%
CN1c2cc(C(=O)NCc3cc(F)cc(F)c3)ccc2C(=O)N2CCCCC21 (configuration not stated),-6%,-12%,-3,-20%,i,26%[12.5 µM]
C[C@@H]1C(=O)O[C@H]2[C@H]1CC[C@@]1(C)Cc3sc(Nc4ccc(F)cc4)nc3[C@@H](C)[C@H]21,i,i,8,-14%[87.6 µM],?,5%[87.6 µM]
CN1c2cc(C(=O)Nc3cccc(C(F)(F)F)c3)ccc2C(=O)N2CCCCC21 (configuration not stated),?,?,-12,33%,i,-3%[12.5 µM]
COc1ccc([C@H]2C[C@@H](O)[C@@H](O)[C@@H]2NC(=O)Nc2ccc(C(F)(F)F)cc2)cc1,?,25µM*,-1,?,i,?
N#Cc1cccc(CN2CCc3ncc(C(=O)NCCOc4ccccc4)n3CC2)c1,28µM*,28µM*,-13,?,i,-27%[87.6 µM]
CN(C)c1ccc(C(=O)Nc2ccc(-c3nc4ccccc4o3)cc2)cc1,.,.,2,83%,.,-1%
CCOc1ccc(C(O)Cn2ccn3nc(-c4ccccc4C)cc3c2=O)cc1 (configuration not stated),35µM*,?,10,-34%,i,-14%
COC(=O)[C@@H]1Cc2c([nH]c3ccccc23)[C@H]2C[C@@H](NCCO)C[C@@H](c3cccc(OC)c3)N21,28µM*,28µM*,-3,5%,i,3%
Cc1ccc(-c2noc([C@@H]3Cc4nc[nH]c4CN3Cc3cccs3)n2)cc1,79µM*,79µM*,-4,?,28µM*,-4%[87.6 µM]
CCCn1cc2c3c(cccc31)CN(C(=O)Cc1ccc(OC)cc1)CC2,?,?,10,-28%,i,-13%
O=C(C[C@@H]1CCNC[C@@H]1Cc1cc(-c2ccccc2)on1)N1CCOCC1,-1%[172 µM],-1%[174 µM],-3,4%[87.6 µM],i,2%[87.6 µM]
CC(=O)Nc1ccccc1-c1c(C)nn2c1N(C(=O)Cc1ccccc1)CCC2,1%[172 µM],?,12,3%[87.6 µM],i,-1%[87.6 µM]
SMILES,HEK293 tox,3T3 cytotox,IP6K1 inhibitor,SNCA expr inh,Luciferase inh,HEK293 viab
COc1ccc(Cn2cc(-c3ccc(F)c(C(N)=O)c3)cn2)cc1,?,?,1,73%,i,-6%
COCC(=O)NC[C@H]1Cn2c(-c3ccc(Cl)cc3)cnc2CO1,-24%[172 µM],?,6,-6%[87.6 µM],i,4%[87.6 µM]
CCN1c2cc(C(=O)Nc3cccc(C(F)(F)F)c3)ccc2C(=O)N2CCCC21 (configuration not stated),?,35µM*,2,-18%,i,-6%[12.5 µM]
O=C(C[C@@H]1CCNC[C@@H]1Cc1cc(COc2ccccc2)on1)N1CCN(c2ccc(F)cc2)CC1,22µM*,25µM*,8,?,i,?
Cc1ccc2nc(C3CCCN(Cc4cccs4)C3)[nH]c(=O)c2c1 (configuration not stated),?,-22%,-6,-3%,.,0%
Cc1ccccc1NC(=O)c1cnc2c(c1)N(C(=O)CCc1ccccc1)CCC2,100µM*,-21%[138 µM],5,3%[87.6 µM],i,-3%[87.6 µM]
COCCCNC(=O)c1cc(C2CC2)nc2onc(C3CCCNC3)c12 (configuration not stated),3%,i,0,2%,.,7%
COc1ccc(C)cc1NC(=O)C1CC(=O)N(c2n[nH]c3cc(Br)ccc23)C1 (configuration not stated),45µM*,?,-16,-14%,i,-8%
Cc1noc(C)c1-c1cc2cc(CN(C)C)oc2c(Nc2ccn(C)n2)n1,?,?,-3,39%[87.6 µM],i,4%[87.6 µM]
CCn1cc(S(=O)(=O)N2CCC(Cc3nncn3-c3ccccc3)CC2)cn1,-10%,-21%,-14,-3%,.,5%
O=C(Cc1c[nH]c2ncc(-c3ccccc3)cc12)NCc1ccncc1,?,28µM*,-15,7%[87.6 µM],i,2%[87.6 µM]
CCN1c2cc(C(=O)Nc3ccc4c(c3)CCC4)ccc2C(=O)N2CCCCC21 (configuration not stated),22µM*,13µM*,3,-13%,?,-7%[12.5 µM]
Cc1ccc(-n2cccn2)c(-c2nccn2-c2ccc(C(N)=O)cc2)c1,-13%,4%,-3,16%,i,-8%
Cc1nn2c(c1-c1ccccc1C(C)C)N(CCC(C)C)CCC2,11µM*,8.9µM*,-2,?,i,?
CC(C)(C)CN1CCOC[C@H]1c1ncc(-c2ccc(Cl)s2)[nH]1,79µM*,?,5,-12%[87.6 µM],i,-3%[87.6 µM]
OC(c1cccc(C(F)(F)F)c1)c1nc(Nc2ccccc2)n[nH]1 (configuration not stated),89µM*,?,14,-18%[87.6 µM],i,5%[87.6 µM]

# Screening results deposited in PubChem BioAssay by National Center for Advancing Translational Sciences (NCATS).
